# Results as given in the supplement of paper PMC11732987, “Enantioselective OTUD7B fragment discovery through chemoproteomics screening and high-throughput optimisation” (Communications Chemistry, 2025).
# Values without a mark were called inactive.
# How the values were obtained:
# Test in all cases: log2 ratio of Biotin-Ahx-Ub-VS probe labelling (fragment/DMSO); higher = less target engagement (more negative = stronger competition), active = hit call of the paper (q ≤ 0.05, log2 ratio ≤ -1)
# Conditions in all cases: compound concentration: 200 uM; treatment time: 3 h
# USP19 = target: T1, USP19 (UniProt O94966)
# T1 sequence (whole entry): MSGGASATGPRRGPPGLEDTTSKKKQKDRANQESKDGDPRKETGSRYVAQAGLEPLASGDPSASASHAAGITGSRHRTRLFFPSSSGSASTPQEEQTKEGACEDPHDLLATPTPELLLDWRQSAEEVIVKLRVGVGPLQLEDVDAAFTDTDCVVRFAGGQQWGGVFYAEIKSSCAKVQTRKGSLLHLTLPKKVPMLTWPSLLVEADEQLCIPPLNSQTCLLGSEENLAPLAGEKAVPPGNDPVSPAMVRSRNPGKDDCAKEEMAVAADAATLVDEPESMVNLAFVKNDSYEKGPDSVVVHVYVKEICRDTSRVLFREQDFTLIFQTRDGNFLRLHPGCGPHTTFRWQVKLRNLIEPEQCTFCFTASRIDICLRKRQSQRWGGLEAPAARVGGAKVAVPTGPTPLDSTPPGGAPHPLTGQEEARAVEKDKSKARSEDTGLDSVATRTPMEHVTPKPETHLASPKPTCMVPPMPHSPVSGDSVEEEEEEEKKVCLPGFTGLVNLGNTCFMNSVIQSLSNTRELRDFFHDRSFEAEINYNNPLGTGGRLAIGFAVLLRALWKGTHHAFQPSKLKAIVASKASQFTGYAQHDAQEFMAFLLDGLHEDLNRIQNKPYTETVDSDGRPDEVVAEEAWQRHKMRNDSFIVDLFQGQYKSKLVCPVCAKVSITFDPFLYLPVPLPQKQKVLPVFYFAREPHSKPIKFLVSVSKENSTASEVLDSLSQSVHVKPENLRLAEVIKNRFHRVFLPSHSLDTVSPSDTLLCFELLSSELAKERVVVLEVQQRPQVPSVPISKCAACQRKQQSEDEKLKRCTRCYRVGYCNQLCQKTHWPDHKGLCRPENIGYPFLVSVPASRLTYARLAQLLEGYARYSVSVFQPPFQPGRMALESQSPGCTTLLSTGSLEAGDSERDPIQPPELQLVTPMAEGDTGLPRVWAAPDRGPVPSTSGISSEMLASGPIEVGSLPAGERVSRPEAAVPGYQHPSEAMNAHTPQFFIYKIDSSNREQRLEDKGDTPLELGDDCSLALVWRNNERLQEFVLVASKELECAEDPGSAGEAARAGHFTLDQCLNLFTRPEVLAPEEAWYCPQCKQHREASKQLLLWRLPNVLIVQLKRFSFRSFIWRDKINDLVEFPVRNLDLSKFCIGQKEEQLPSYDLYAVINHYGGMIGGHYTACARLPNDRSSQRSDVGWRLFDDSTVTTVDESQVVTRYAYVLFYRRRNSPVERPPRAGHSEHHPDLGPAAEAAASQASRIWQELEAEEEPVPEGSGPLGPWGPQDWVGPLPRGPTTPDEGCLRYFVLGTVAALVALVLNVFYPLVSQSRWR
# Method in brief: (§1)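 The table lists average log2 ratios of fragment over vehicle, from an unpaired t-test on global-median-normalised Spectronaut label-free quantities. Proteins with ≥2 unique peptides were used. Samples were HEK293T lysate (495 µg) treated in triplicate with fragment at 200 µM or vehicle for 3 h, then with Biotin-Ahx-Ub-VS (0.5 µM final) for 1 h, with labelled DUBs NeutrAvidin-enriched and run by diaPASEF LC-MS/MS.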
# USP22 = target: T2, USP22 (UniProt Q9UPT9)
# T2 sequence (whole entry): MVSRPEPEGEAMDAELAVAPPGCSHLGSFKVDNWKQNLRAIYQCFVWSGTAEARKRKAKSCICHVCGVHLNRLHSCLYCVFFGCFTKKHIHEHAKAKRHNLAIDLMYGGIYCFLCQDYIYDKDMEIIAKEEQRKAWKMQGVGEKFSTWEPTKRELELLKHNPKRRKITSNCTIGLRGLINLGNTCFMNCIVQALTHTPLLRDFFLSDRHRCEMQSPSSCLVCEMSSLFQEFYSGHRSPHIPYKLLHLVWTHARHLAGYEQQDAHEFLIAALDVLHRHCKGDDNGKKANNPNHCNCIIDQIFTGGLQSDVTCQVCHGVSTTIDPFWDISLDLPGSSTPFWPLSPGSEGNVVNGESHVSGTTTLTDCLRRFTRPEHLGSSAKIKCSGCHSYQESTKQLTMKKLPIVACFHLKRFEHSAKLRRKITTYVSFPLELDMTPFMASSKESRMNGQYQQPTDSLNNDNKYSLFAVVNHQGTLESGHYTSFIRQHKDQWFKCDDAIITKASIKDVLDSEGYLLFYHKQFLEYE
# Method in brief: as §1
# USP24 = USP24 (UniProt Q9UPU5)
# Sequence of USP24 (Q9UPU5 whole entry): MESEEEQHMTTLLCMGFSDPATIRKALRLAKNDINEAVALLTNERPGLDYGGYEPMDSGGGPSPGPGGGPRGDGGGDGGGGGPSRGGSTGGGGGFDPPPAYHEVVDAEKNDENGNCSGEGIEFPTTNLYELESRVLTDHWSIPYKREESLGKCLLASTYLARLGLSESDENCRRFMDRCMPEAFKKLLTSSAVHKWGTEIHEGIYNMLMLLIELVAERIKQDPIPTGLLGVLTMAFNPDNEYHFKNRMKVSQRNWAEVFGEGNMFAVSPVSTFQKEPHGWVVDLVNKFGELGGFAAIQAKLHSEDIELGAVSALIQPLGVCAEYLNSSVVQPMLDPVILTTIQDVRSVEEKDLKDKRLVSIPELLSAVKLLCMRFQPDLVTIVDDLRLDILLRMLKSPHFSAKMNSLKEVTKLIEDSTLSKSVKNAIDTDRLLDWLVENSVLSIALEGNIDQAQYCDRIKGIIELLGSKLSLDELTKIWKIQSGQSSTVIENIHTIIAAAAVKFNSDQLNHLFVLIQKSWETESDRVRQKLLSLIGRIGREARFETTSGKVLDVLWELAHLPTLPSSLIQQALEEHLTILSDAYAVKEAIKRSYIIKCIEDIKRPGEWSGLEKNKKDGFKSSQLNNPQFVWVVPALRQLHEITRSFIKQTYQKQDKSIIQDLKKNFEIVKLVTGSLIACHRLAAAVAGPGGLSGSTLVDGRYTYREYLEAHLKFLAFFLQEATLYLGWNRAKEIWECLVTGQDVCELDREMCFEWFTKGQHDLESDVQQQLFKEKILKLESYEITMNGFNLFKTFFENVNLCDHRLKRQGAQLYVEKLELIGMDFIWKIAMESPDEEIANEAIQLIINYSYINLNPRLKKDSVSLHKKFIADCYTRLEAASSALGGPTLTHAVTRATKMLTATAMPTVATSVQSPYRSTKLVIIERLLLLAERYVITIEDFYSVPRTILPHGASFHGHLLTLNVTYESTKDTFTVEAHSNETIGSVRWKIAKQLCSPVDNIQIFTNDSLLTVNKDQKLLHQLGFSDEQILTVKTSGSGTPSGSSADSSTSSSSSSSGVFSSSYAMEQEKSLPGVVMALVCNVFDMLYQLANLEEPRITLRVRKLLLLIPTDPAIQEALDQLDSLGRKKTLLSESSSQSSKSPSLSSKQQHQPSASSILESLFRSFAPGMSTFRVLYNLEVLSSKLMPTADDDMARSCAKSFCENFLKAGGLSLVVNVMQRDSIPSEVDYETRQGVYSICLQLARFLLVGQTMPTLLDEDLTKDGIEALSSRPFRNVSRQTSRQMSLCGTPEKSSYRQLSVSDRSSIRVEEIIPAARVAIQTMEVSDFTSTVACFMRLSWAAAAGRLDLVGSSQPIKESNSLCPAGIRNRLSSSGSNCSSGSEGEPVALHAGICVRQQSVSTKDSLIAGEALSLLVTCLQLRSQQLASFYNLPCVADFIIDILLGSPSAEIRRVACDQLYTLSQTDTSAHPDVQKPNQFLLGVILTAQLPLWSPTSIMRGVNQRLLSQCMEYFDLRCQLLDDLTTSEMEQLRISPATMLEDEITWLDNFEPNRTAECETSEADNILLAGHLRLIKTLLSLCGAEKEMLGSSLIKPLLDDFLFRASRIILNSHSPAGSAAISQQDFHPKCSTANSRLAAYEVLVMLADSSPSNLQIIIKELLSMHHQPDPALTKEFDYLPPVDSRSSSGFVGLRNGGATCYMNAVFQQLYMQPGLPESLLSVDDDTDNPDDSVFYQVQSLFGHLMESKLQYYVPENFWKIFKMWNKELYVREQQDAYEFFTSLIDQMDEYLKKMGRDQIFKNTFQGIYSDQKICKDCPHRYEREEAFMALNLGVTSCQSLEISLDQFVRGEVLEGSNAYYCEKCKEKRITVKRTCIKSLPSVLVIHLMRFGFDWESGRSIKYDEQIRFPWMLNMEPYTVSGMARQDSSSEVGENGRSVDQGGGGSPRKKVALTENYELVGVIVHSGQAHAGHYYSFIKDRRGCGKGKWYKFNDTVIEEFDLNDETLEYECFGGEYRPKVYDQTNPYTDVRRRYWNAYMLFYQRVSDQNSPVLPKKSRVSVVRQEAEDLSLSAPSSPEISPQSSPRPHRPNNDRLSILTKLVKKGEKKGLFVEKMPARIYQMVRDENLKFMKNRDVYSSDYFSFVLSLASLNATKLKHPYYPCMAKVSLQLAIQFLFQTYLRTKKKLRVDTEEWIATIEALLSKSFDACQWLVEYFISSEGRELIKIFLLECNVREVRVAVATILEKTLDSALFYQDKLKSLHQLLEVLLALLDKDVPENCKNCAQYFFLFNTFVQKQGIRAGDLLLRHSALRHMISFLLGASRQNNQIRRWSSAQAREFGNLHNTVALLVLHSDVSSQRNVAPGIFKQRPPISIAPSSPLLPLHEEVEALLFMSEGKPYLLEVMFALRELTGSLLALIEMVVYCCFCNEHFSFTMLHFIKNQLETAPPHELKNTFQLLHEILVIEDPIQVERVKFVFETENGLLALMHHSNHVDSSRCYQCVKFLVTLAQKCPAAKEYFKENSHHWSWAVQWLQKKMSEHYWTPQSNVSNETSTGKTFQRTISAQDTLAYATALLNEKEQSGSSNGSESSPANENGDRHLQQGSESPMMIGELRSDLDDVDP
# Method in brief: as §1
# USP25 = target: T3, USP25 (UniProt Q9UHP3)
# T3 sequence (whole entry): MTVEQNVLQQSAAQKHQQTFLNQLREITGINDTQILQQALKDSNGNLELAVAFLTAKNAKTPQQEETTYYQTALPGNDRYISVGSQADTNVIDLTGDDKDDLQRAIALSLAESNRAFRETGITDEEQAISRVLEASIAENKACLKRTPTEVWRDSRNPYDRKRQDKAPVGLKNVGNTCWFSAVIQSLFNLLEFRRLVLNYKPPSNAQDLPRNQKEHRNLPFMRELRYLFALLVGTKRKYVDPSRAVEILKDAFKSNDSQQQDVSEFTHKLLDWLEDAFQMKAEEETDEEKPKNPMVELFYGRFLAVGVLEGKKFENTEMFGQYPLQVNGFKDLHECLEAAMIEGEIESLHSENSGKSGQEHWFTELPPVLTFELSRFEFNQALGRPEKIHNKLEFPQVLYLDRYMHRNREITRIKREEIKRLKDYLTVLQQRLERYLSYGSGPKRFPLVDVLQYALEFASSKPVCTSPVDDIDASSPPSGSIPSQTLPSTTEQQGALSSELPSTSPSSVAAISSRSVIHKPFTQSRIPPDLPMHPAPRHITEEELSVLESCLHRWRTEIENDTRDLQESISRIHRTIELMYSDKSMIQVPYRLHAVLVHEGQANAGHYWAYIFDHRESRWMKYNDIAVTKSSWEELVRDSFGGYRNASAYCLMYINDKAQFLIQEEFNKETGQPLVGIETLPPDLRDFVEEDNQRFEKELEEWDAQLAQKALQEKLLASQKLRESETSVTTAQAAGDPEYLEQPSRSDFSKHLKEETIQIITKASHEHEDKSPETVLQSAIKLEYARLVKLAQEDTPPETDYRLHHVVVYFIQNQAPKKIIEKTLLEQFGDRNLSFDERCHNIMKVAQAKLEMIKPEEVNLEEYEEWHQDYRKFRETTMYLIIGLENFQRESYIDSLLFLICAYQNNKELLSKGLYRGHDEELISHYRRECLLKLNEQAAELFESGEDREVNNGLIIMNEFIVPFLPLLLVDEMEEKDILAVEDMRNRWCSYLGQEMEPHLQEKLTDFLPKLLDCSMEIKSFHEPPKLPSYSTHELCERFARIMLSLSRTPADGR
# Method in brief: as §1
# USP28 = target: T4, USP28 (UniProt Q96RU2)
# T4 sequence (whole entry): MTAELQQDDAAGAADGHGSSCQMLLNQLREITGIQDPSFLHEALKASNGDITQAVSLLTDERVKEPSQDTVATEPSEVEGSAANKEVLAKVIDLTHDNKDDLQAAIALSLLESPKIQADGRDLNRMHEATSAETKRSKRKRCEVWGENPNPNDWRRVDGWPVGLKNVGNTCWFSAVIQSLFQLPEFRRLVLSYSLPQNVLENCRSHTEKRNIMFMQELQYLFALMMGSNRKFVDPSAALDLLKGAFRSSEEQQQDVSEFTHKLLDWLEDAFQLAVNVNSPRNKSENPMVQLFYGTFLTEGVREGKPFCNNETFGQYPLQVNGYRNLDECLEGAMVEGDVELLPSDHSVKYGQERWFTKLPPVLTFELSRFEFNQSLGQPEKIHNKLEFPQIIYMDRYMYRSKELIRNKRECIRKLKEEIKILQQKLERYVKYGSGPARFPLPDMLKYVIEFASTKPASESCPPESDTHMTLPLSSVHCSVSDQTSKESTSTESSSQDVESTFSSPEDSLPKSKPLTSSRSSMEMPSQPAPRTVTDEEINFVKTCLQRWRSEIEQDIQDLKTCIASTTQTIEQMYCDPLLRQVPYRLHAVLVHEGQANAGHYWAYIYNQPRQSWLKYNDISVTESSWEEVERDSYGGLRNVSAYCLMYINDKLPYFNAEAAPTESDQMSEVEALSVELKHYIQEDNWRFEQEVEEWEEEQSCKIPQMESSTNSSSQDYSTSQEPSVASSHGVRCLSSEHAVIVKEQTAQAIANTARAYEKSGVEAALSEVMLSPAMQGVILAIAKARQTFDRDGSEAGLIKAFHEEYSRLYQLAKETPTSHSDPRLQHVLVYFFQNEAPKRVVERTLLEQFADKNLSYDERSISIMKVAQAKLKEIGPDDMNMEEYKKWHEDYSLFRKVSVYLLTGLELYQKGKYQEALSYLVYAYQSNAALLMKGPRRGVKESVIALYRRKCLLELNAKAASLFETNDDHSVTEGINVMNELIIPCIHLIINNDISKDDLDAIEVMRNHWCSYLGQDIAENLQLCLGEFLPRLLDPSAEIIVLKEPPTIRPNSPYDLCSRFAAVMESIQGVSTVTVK
# Method in brief: as §1
smiles,measurement,setting,value
O=C(CCl)N1CCOC(c2cccc(F)c2)C1 (stereo not given),log2 ratio of Biotin-Ahx-Ub-VS probe labelling,USP19,-0.335
same,log2 ratio of Biotin-Ahx-Ub-VS probe labelling,USP22,-0.24
same,log2 ratio of Biotin-Ahx-Ub-VS probe labelling,USP24,-1.13 (active)
same,log2 ratio of Biotin-Ahx-Ub-VS probe labelling,USP25,-0.541
same,log2 ratio of Biotin-Ahx-Ub-VS probe labelling,USP28,-0.953
